Peg3 promoter – inhibitors of Peg3 promoter; 360,000 compounds, 1.7% hits; AID 588405; HeLa PEG-Prom luciferase reporter, luminescence, overnight; inhibition, % at 20 µM;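 active = inhibition of at least 50% at 20 µM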
TWEAK-Fn14 inh – inhibitors of TWEAK-Fn14 interaction signaling; TWEAK-stimulated Fn14 reporter cells, luciferase luminescence, 8 h; inhibition, % at 10 µM; 360,000 compounds, 2% hits; AID 1159606; in the data active = inhibition above about 50%
TROY NFkB inh – inhibitors of TROY-dependent NF-kB signaling | Q293 LMP1-TROYcd NF-kB luciferase reporter, 4 h | inhibition, % at 10 µM | 360,000 compounds, 0.98% hits | AID 1347056;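 active = compounds whose plate-normalised and pattern-corrected inhibition of the luciferase reporter signal at the single screening dose is 50% or more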
HIF-2a block – inhibitors of HIF-2a; 786-0 RCC cells HIF-2a reporter, luciferase luminescence, overnight; inhibition, % at 18.8 µM; 360,000 compounds, 0.72% hits; AID 624352;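 active = inhibition of the luminescence signal of 40% or more relative to plate controls, in a single-dose primary screen at 18.75 µM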
CF NFkB inh – inhibitors of cystic fibrosis induced NF-kB; AID 588850; 360,000 compounds, 0.86% hits; inhibition, % at 5 µM; KKLEB NF-kB-GFP reporter, PAF-induced, GFP fluorescence overnight;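 active = at least 50% inhibition at 5 µM, scaled per plate between neutral and stimulator controls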;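 note: PAF is a Pseudomonas aeruginosa culture filtrate used as stimulus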
KKLEB tox – CF airway cell cytotoxicity counter-screen; activity change (cytotoxicity), % at 5 µM; 360,000 compounds, 0.36% hits; KKLEB CF airway cells viability, ATPlite luminescence, overnight; stronger effect = lower value; cells stimulated with P. aeruginosa culture filtrate;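 active = corrected activity change at or below -50% at 5 µM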
Hits are given with their value; i = inactive; nt = not tested or not shown. Shown are actives, neighbours in structure and some others; about 4% of the full set was active somewhere.

SMILES	Peg3 promoter	TWEAK-Fn14 inh	TROY NFkB inh	HIF-2a block	CF NFkB inh	KKLEB tox
O=C(CCCN1C(=O)/C(=C/c2ccccc2Cl)SC1=S)NNC(=O)c1cccnc1	i	86.5	76.7	84.2	i	i
O=C1c2cccc3cccc(c23)C(=O)N1CCO	i	i	i	i	i	i
CCOc1ccc(-c2cc(C(=O)NCCCn3ccnc3)c3cc(Br)ccc3n2)cc1	106	i	i	i	i	i
COc1cccc(NC(=O)CSc2nnc(-c3cc(C)n(-c4ccccc4)c3C)o2)c1	i	89	i	42	i	i
O=C(N/N=C/c1cn(-c2ccccc2)nc1-c1cccs1)c1ccc(Cl)cc1	i	54.6	i	i	i	i
COc1cccc(CNC(=O)CCl)c1	i	i	i	i	i	i
COc1ccc(NC(=O)c2oc3ccccc3c2NC(=O)c2ccco2)c(OC)c1	i	i	i	i	i	i
O=C(COc1ccccc1)Nc1ccc(-c2nnc(-c3ccco3)o2)cc1	i	i	i	i	i	i
CCCC(=O)N1CCCC1(C)C(=O)Nc1cccc(OC(C)C)c1 (configuration not stated)	i	i	i	i	i	i
Cc1cc([N+](=O)[O-])nn1CC(=O)NC(C)c1ccccc1 (configuration not stated)	i	110	i	i	i	i
CC(C)Cc1ccc(C(C)/C=C2/CCC(CN3CCCCC3)C2=O)cc1 (configuration not stated)	91	i	i	i	i	i
O=C(N/N=C/c1ccc(O)cc1)c1[nH]c2ccc(Br)cc2c1-c1ccccc1	i	i	i	i	57.6	i
COc1ccc(C(=O)Nc2ccc(N3CCN(C)CC3)cc2)cc1	i	i	i	i	i	i
O=C(N/N=C/c1cn(-c2ccccc2)nc1-c1ccc(F)cc1)c1ccc(Br)o1	i	52.7	i	i	i	i
COc1ccc(CCNC(=O)c2cc(-c3ccccn3)nc3ccccc23)cc1	i	i	i	i	i	i
O=C(COc1ccc(Cl)cc1Cl)Nc1ccc(Cl)cn1	i	54.3	i	i	i	i
Cc1cc(C)c2nc(NC(=O)c3ccco3)sc2c1	i	59	i	i	i	i
CCOC(=O)C#CC(CCc1ccccc1)OS(N)(=O)=O (configuration not stated)	i	i	i	i	i	i
Cc1ccc(C(=O)CSc2nnnn2C(C)C)c(C)c1	i	90	53	i	i	i
COC(=O)[C@]1(C)N[C@H](CN(C)S(=O)(=O)c2ccc(C(F)(F)F)cc2)[C@@H]2C(=O)N(C)C(=O)[C@@H]21	i	i	i	i	i	i
C[C@H](CO)N1C[C@H](C)[C@H](CN(C)S(=O)(=O)c2ccc(F)cc2)OCc2cnnn2CCCC1=O	i	102	i	i	i	i
COc1ccc(C(=O)Nc2ccccc2C(N)=O)cc1	i	i	i	i	i	i
CC1CCC(C(C)C)C(OC(=O)COC(=O)c2cccn2C)C1 (configuration not stated)	i	i	i	i	i	i
COc1cccc(CN(C)C(=O)CNC(=O)c2cccs2)c1OC	i	i	i	i	i	i
Cc1ccnc(NC(=O)Nc2ccc(F)cc2)c1	i	i	i	i	i	i
SMILES	Peg3 promoter	TWEAK-Fn14 inh	TROY NFkB inh	HIF-2a block	CF NFkB inh	KKLEB tox
CN1C2CCC1/C(=C\c1ccccc1F)C(=O)/C2=C/c1ccccc1F	i	83	i	i	i	i
COc1cc(NC(=S)N2CCCC(CO)C2)cc(OC)c1 (configuration not stated)	i	61.7	i	i	i	i
O=C(O)c1cnn2c1C(=O)N(Cc1cccs1)CC2	i	i	i	i	i	i
Clc1ccc(OCCN2CCOCC2)cc1Cl	i	i	i	i	i	i
O=C(O)c1ccc2cc(-c3ccccc3)[nH]c2c1	i	98	i	i	i	i
S=C1SCN(Cc2ccccc2)CN1Cc1ccccc1	i	i	i	i	i	i
Cc1cc(NC(=O)C2CC(=O)N(c3ccccc3C)C2)no1 (configuration not stated)	i	83	i	i	i	i
O=C1C=C(Nc2cccc(Cl)c2)CC(c2ccco2)C1 (configuration not stated)	i	i	i	i	i	i
C/C(=N\NC(=O)C(C)Sc1ccccc1)c1ccc([N+](=O)[O-])cc1 (configuration not stated)	i	i	i	i	i	i
CCc1ccc(C(=O)CN(C#N)c2nc(C)cc(C)n2)cc1	i	62.3	i	i	i	i
Cc1cc(-c2nc(C)c(C(=O)NN)s2)no1	i	i	i	i	i	i
Cc1ccc(NC(=O)c2cc(C(C)(C)C)nn2Cc2ccccc2)cc1	i	i	i	i	i	i
COc1ccccc1-c1cc(C(F)(F)F)c(C#N)c(=O)[nH]1	i	i	i	i	i	i
Cc1cc2oc(C(=O)NCc3ccncc3)c(C)c2cc1C	i	i	i	i	i	i
CC(=O)Oc1ccc(C2C3=C(CC(C)(C)CC3=O)Nc3cc4c(cc32)OCCO4)cc1 (configuration not stated)	i	i	i	i	i	i
Cc1ccc2nc(Cl)c(/C=N/Nc3ccc(C(=O)O)cc3)cc2c1	i	51.0	i	i	i	i
CCOC(=O)/C(C#N)=C\c1cc(C)n(-c2ccccc2)c1C	i	81	79	i	i	i
COCc1ccc(O)c2ncccc12	i	79	nt	i	i	i
Cc1cccc(NC(=S)N(CCN2CCOCC2)Cc2cc3cc4c(cc3[nH]c2=O)OCCO4)c1	i	67	73	i	i	i
O=C(Nc1ccc(NS(=O)(=O)c2ccccc2)cc1)c1ccc(Cl)cc1	i	i	i	i	i	i
Cc1ccc2c(c1)/C(=C/c1ccccc1F)C(=O)N2	i	i	i	i	i	i
CC1=NOC(=O)/C1=C\c1ccc(-c2ccc(Br)cc2)o1	89.0	64.4	73.0	i	i	i
O=C(Nc1cccc(Cl)c1)C1C2CCC3C(CCC21)C3(Cl)Cl (configuration not stated)	i	62	i	i	i	i
CC(=NNc1ccc2ccccc2n1)c1ccccc1O	i	100	74	43	i	i
CCCCc1ccc(C2C3=C(CC(C)(C)CC3=O)NC3=C2C(=O)c2ccccc23)cc1 (configuration not stated)	i	57.2	i	i	i	i
O=C(CN1CCN(Cc2ccccc2)CC1)Nc1ccc([N+](=O)[O-])cc1C(=O)Nc1ccccc1F	62	i	i	i	i	i
CCOC(=O)c1cc2n(c1/N=C/N(C)C)-c1ccccc1C2=O	i	i	i	i	i	i
O=C(c1ccc(C(F)(F)F)cc1)C1CCCN(C(=O)CCn2cncn2)C1 (configuration not stated)	i	i	i	i	i	i

Screening data: PubChem BioAssay, Sanford-Burnham Center for Chemical Genomics
